# Data from the supplement of paper PMC4840960.
# System: E18 rat cortical neuron-glia co-culture
# Assay: fiber score / MBP score (myelination specific beyond OL differentiation) (ratio); higher = more myelination-specific MBP alignment
# Details: 5 µM; treatment time: 8 days (DIV5-DIV13)
# In short: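 Primary E18 rat cortical co-cultures (papain-dissociated, 20,000 cells/well on poly-d-lysine/laminin 96-well plates) received library compounds at 1 or 5 µM in myelination medium from DIV5 to DIV13. Cells were fixed in 4 % paraformaldehyde and immunostained for MBP and Olig2 with DAPI, and four 10X fields per well in duplicate wells were analysed. The read-out is fiber score (continuous MBP fiber length per Olig2+ nucleus) divided by MBP score (thresholded MBP area × intensity per Olig2+ nucleus).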
row,SMILES,fiber score / MBP score
1,CN(C)C(=O)Oc1ccc[n+](C)c1 [Pyridostigmine Bromide],0.895
2,NC1=NC(=O)C(c2ccccc2)O1 (centres undefined) [Pemoline],0.845
3,CCC(COC(=O)c1cc(OC)c(OC)c(OC)c1)(c1ccccc1)N(C)C (centres undefined) [Trimebutine],0.297
4,COc1cc([C@@H]2c3cc4c(cc3[C@H](O)[C@H]3COC(=O)[C@H]23)OCO4)cc(OC)c1OC [Podophyllotoxin],0.31
5,CN1CC[C@]23CCCC[C@H]2[C@H]1Cc1ccc(O)cc13 [Levorphanol],0.735
6,CN1CC[C@]2(c3cccc(O)c3)Cc3nc4ccccc4cc3C[C@H]2C1,0.822
7,N=C(NCc1ccc(Cl)cc1)SCCCc1c[nH]cn1 [Clobenpropit],0.822
8,CN1C(=O)CN=C(c2ccccc2)c2cc(Cl)ccc21 [Diazepam],0.879
9,C[C@H]1CCC[C@H](O)CCCCCc2cc(O)cc(O)c2C(=O)O1 [Zeranol],0.876
